From PubChem BioAssay (Tox21) come the findings set out here.

A short description of experiment [1]: Nuclear factor erythroid 2-related factor 2/antioxidant responsive element (Nrf2/ARE) small molecule agonists: qHTS cell viability counter screen in human keratinocytes (AID 1919968; active = well fitted curve in the direction sought with a large enough effect in the repeat runs; an effect the other way counts as inactive or inconclusive; also: nearly all actives have a fitted effect of over 55% in size; also: potency is read from the fitted curve at half-maximal effect). The essentials: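 In human HaCaT keratinocytes stably expressing an ARE-driven luciferase, compound exposure lasted 23 h at 37 C under 5% CO2. Viable cells are quantified with a protease-based fluorogenic reagent (CellTiter-Fluor) read 1 h after addition.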

A short description of experiment [2]: Nuclear factor erythroid 2-related factor 2/antioxidant responsive element (Nrf2/ARE) small molecule agonists: luciferase reporter gene qHTS assay in human keratinocytes (AID 1919969). Also: nearly all actives have a fitted effect of over 35% in size. Also: potency is read from the fitted curve at half-maximal effect.
Experiment [3] deals with KiSS-1 receptor (Homo sapiens) (UniProt Q969F8). Nature of the experiment: Human kisspeptin (KISS1R) small molecule agonists, calcium flux assay in KISS1R-HEK293 cells (AID 1920064; active = well fitted curve in the direction sought with a large enough effect in the repeat runs; an effect the other way counts as inactive or inconclusive). The method, boiled down: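 Concentration-response testing used 15 concentrations in triplicate on human KISS1R-expressing HEK293 cells. Calcium-dependent fluorescence (Ex/Em 480/540) was followed kinetically for 3 min after compound transfer.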
Chain of KiSS-1 receptor (Homo sapiens) (Q969F8 whole entry, looked up): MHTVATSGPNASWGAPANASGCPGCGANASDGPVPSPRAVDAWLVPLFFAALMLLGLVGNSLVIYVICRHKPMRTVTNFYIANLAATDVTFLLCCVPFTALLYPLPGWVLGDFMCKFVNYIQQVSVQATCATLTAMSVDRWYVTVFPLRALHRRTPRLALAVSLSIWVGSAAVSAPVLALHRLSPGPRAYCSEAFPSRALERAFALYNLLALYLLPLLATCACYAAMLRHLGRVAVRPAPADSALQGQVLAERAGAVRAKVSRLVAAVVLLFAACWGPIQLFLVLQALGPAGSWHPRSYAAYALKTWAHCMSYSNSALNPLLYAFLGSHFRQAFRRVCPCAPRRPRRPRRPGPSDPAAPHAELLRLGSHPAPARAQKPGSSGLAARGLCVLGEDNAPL

A short description of experiment [4]: G protein-coupled receptor (GPCR) small molecule agonists, calcium flux assay: HEK293 wild type cell line counter screen (AID 1920065). The essentials: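 Fluorescence intensity signals activation. After overnight (18 h) culture and a 1 h calcium dye load at 37 C, compounds are added by pin tool and the plate read at 480/540 nm for 3 min in 1 s steps.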
Experiment [5] can be described thus: p53 small molecule agonists, cell-based qHTS assay with rat liver microsomes (AID 1963578). The essentials:
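Compound in DMSO added to p53RE-bla cells 5 h post-plating; rat microsomes/NADPH 0.5 mg/mL final; 16 h, 37 C; LiveBLAzer 2 h RT.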

Experiment [6] is described as follows: p53 small molecule agonists, cell-based qHTS assay with human liver microsomes: qHTS cell viability counter screen (AID 1963579). Also: nearly all actives have a fitted effect of over 45% in size. The essentials:
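HLM-supplemented (0.5 mg/mL final) and NADPH-supplemented (0.5 mg/mL final) p53RE-bla cultures, 4,000 cells per well, were dosed with compounds in DMSO for 16 h at 37 C; luminescent ATP detection (CellTiter-Glo, 30 min, room temperature) quantified surviving cells.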

Experiment [7] in a line: p53 small molecule agonists, cell-based qHTS assay with rat liver microsomes: qHTS cell viability counter screen (AID 1963580). Also: nearly all actives have a fitted effect of over 45% in size. The method, boiled down:
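After the beta-lactamase ratio was read, CellTiter-Glo was added to the same wells and luminescence measured at 30 min; cells had been treated 16 h at 37 C with compounds, rat liver microsomes and NADPH (0.5 mg/mL final each).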

A short description of experiment [8]: p53 small molecule agonists, cell-based qHTS assay: qHTS cell viability counter screen (AID 1963581). Also: nearly all actives have a fitted effect of over 45% in size. The method, boiled down:
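Luminescence from CellTiter-Glo, reflecting ATP content, serves as the cytotoxicity measure; it is taken after the 2 h reporter substrate step in HCT-116 p53RE-bla cells dosed for 16 h at 37 C.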

Experiment [9] has as its target 5-hydroxytryptamine receptor 2A (Homo sapiens) (UniProt P28223). Nature of the experiment: 5-hydroxytryptamine receptor 2A (HTR2A) small molecule agonists, cell-based qHTS assay (AID 1963587). Also: nearly all actives have a fitted effect of over 30% in size. Also: potency is read from the fitted curve at half-maximal effect. The essentials:
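CHO cells stably expressing human HTR2A, plated 18 h, loaded with calcium dye 1 h at 37 C. Agonist mode: compounds added and intracellular calcium fluorescence recorded kinetically for 2 min at 1 sec intervals.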

For experiment [10], the target named is Muscarinic acetylcholine receptor M1 (Homo sapiens) (UniProt P11229). The experiment in a line: Cholinergic receptor muscarinic 1 (CHRM1) small molecule agonists, cell-based qHTS assay (AID 1963589). Also: nearly all actives have a fitted effect of over 35% in size. The essentials: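 Fluorescent calcium dye reports M1 activation in stably transfected CHO cells. Compounds, 15 concentrations, added after 1 h dye loading at 37 C; kinetic reading at 1 sec intervals.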
Chain of Muscarinic acetylcholine receptor M1 (Homo sapiens) (P11229 whole entry, looked up): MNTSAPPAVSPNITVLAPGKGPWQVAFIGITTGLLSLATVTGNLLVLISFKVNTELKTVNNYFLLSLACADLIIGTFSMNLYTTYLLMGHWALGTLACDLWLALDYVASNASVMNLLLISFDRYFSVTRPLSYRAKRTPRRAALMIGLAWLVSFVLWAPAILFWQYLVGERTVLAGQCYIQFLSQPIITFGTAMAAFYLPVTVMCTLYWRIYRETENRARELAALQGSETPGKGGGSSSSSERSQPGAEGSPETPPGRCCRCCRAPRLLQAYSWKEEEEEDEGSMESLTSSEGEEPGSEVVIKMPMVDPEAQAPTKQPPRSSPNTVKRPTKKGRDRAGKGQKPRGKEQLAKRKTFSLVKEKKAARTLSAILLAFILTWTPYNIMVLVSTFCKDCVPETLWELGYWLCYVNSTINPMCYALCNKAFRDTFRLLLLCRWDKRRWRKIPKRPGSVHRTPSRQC

Experiment [11] addresses D(2) dopamine receptor (Homo sapiens) (UniProt P14416). The experiment in a line: Dopamine D2 receptor (DRD2) small molecule agonists, cell-based qHTS assay (AID 1963594). Also: nearly all actives have a fitted effect of over 35% in size. The essentials: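 HEK293 cells stably expressing human DRD2, pre-treated with PDE inhibitor Ro20-1724 (0.1 mM final) and compound 10 min at room temperature, then stimulated with NKH477 (200nM […]) for 30 min. cAMP read by HTRF (665/620 nm).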

The target is the same in experiment [12]. The experiment in a line: Dopamine D2 receptor (DRD2) small molecule antagonists, cell-based qHTS assay (AID 1963595; active = well fitted inhibition curve with a large enough effect in the signal ratio in the repeat runs, with a control signal flat; the % refers to the signal ratio). The method, boiled down:
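Antagonist mode in DRD2-HEK293 cells: after compound addition with 0.1 mM Ro20-1724, cells received quinpirole (12 nM) and NKH477 (200 nM) for 30 min at room temperature; HTRF cAMP read after 1 h detection.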

Experiment [13] deals with Gonadotropin-releasing hormone receptor (Homo sapiens) (UniProt P30968). The experiment in a line: Human gonadotropin-releasing hormone receptor (GnRHR) small molecule agonists, calcium flux assay in GnRHR-HEK293 cells (AID 1920063). Also: nearly all actives have a fitted effect of over 35% in size. The method, boiled down: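 Intracellular calcium rise is the read-out: engineered human GnRHR HEK293 cells, dye-loaded, are exposed to DMSO-dissolved compounds and fluorescence at Ex/Em 480/540 is tracked for 3 min.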
Chain of Gonadotropin-releasing hormone receptor (Homo sapiens) (P30968 whole entry, looked up): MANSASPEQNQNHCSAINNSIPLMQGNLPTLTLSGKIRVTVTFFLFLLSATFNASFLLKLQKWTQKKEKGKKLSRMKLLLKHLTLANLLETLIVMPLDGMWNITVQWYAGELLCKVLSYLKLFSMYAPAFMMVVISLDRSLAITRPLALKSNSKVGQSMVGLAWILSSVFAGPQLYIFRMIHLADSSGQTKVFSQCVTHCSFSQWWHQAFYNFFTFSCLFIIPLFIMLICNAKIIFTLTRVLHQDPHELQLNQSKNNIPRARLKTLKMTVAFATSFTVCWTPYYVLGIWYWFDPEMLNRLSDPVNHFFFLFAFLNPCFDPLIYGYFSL

A short description of experiment [14]: cAMP Responsive Elements (CRE) small molecule antagonists, cell-based qHTS assay (AID 1963591; active = well fitted inhibition curve with a large enough effect in the signal ratio in the repeat runs, not every such curve was filed as active; the % refers to the signal ratio). The essentials:
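Stimulation used NKH477 at a final 0.25 uM for 3 h in compound-treated CRE-bla HEK293T cells, seeded 18 h beforehand. Reporter activity was measured with LiveBLAzer B/G FRET substrate after 2 h at room temperature.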

Experiment [15] concerns the target Beta-2 adrenergic receptor (Homo sapiens) (UniProt P07550). The experiment in a line: Adrenergic beta2 receptor (ADRB2) small molecule antagonists, cell-based qHTS assay (AID 1963592). Also: nearly all actives have a fitted effect of over 50% in size. Also: potency is read from the fitted curve at half-maximal effect. As to activity change, negative = inhibition: series mostly up to about 92 µM. The method, boiled down:
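Assay format: CHO-ADRB2 cells, 18-20hr seeding at 37C/5% CO2, then compound plus 1nM isoproterenol agonist mix for 0.5hr RT. Homogeneous time-resolved fluorescence cAMP detection after 1hr, expressed as 665/615 nm ratio.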

Experiment [16] in a line: p53 small molecule agonists, cell-based qHTS assay (AID 1963582; active = well fitted activation curve with a large enough effect in the signal ratio in the repeat runs, not every such curve was filed as active; the % refers to the signal ratio). The method, boiled down: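 After plating, p53RE-bla cells sat 5 h in the incubator; compounds or DMSO vehicle were pinned in; a 16 h incubation at 37 C followed; FRET substrate was added and, 2 h later at RT, fluorescence was measured.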
Experiment [17] addresses 5-hydroxytryptamine receptor 2A (Homo sapiens) (UniProt P28223). The experiment in a line: 5-hydroxytryptamine receptor 2A (HTR2A) small molecule antagonists, cell-based qHTS assay (AID 1963586). Also: nearly all actives have a fitted effect of over 45% in size. The essentials: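 CHO cells stably expressing human HTR2A were plated for 18 h at 37 C, then loaded with calcium dye for 1 h. Compounds were preincubated 5 min at room temperature before DOI (4 nM solution) was added. Kinetic fluorescence was read for 3 min.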

In experiment [18] the target is Muscarinic acetylcholine receptor M1 (Homo sapiens) (UniProt P11229). The experiment in a line: Cholinergic receptor muscarinic 1 (CHRM1) small molecule antagonists, cell-based qHTS assay (AID 1963588). Also: nearly all actives have a fitted effect of over 40% in size. The method, boiled down:
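Compounds were tested at 15 concentrations in three independent runs. Dye-loaded CHRM1-CHO cells were exposed 5 min at room temperature before stimulation by acetylcholine added at 50nM. Intracellular calcium was read kinetically on FDSS for 3 min.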

Experiment [19] in a line: cAMP Responsive Elements (CRE) small molecule agonists, cell-based qHTS assay (AID 1963590). The method, boiled down:
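Compound exposure lasted 3 h at 37 C/5% CO2 in CRE-bla HEK 293T cells grown in assay medium with 10% dialyzed FBS and 25 mM HEPES. Reporter signal came from LiveBLAzer B/G FRET substrate, 2 h, room temperature.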

The target of experiment [20] is Beta-2 adrenergic receptor (Homo sapiens) (UniProt P07550). The experiment in a line: Adrenergic beta2 receptor (ADRB2) small molecule agonists, cell-based qHTS assay (AID 1963593).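 Also: CHO cells stably overexpressing human ADRB2.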 The method, boiled down: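 CHO cells stably over-expressing ADRB2 were plated overnight at 37C, then dosed with compounds plus a stimulation mix containing 100uM IBMX and 25uM Ro-20-1724 for 0.5hr at room temperature. cAMP was measured by HTRF competition, 1hr.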
Chain of Beta-2 adrenergic receptor (Homo sapiens) (P07550 whole entry, looked up): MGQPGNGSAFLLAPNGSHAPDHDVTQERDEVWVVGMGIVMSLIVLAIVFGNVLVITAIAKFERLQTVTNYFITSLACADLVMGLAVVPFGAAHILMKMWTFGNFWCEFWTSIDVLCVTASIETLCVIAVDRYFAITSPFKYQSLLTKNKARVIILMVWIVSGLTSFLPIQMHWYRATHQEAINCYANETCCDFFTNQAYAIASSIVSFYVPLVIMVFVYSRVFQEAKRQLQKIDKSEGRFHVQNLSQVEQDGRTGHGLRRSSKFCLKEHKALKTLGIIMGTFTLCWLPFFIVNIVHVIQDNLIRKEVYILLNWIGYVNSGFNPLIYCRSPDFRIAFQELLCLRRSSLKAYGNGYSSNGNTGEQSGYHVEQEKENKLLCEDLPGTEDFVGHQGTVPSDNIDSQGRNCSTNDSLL

Unmarked numbers belong to inactive results. Inconclusive results are not listed. The source made the active and inactive calls. Unless noted, calls follow the shape of the full dose curve.
% is scaled to controls: 0 for no effect and ±100 for the full control effect.

Chain of 5-hydroxytryptamine receptor 2A (Homo sapiens) (P28223 whole entry, looked up): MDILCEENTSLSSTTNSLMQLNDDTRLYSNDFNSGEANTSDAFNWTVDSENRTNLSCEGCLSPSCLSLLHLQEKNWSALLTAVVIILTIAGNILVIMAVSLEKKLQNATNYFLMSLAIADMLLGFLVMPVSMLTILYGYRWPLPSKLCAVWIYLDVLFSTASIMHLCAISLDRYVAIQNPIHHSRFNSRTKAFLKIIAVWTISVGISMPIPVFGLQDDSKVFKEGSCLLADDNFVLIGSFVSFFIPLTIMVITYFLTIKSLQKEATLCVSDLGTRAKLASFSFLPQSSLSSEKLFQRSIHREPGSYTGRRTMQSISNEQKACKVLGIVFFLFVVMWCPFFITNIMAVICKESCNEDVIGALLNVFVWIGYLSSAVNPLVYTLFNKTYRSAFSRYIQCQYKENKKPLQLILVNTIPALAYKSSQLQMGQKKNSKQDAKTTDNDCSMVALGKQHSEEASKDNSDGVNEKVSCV
Chain of D(2) dopamine receptor (Homo sapiens) (P14416 whole entry, looked up): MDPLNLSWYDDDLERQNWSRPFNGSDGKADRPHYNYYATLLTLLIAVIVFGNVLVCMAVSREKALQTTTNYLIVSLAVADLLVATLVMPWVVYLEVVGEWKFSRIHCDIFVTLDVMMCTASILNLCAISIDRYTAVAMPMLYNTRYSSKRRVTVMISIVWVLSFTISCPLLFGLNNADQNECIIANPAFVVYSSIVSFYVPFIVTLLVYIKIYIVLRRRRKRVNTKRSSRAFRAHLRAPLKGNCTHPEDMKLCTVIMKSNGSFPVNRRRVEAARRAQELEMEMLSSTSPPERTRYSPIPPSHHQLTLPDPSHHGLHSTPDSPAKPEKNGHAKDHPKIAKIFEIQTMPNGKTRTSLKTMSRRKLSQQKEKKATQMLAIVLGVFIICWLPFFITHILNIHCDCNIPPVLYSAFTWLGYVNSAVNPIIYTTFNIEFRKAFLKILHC

In the case of `CC(C(O)c1ccccc1)N(C)CCOC(c1ccccc1)c1ccccc1` (stereo not drawn), the Potency is 18.8 µM (active) in experiment [1] and 23.9 µM (active) in experiment [9]. For the same compound, the Potency entry in experiment [2], in experiment [3], in [4], in experiment [5], in experiment [6] and in [7] was “inactive” throughout. For the same compound, the Potency result in experiment [8], in [10], in experiment [11] and in experiment [12] was “inactive” in each case.
As for `O=C(O)c1cccnc1Nc1cccc(C(F)(F)F)c1`, the Potency result in experiment [1], in experiment [13], in experiment [4], in experiment [6], in experiment [7] and in experiment [8] was “inactive” throughout. Besides, the Potency entry in [14], in experiment [15], in experiment [11] and in experiment [12] was “inactive” in each case. Moreover, the Potency in experiment [2] was 23.7 µM (active).
As for `c1cc2ccc3ccc4ccc5cccc6c(c1)c2c3c4c56`, the activity change, negative = cytotoxicity was 3.98% [at 3.27 µM] in experiment [1], -1.32% [at 2.33 µM] in [6] and 2.26% [at 2.33 µM] in [8]. Besides, the activity, positive = activation in experiment [2] was 4.07% [at 3.27 µM]. Moreover, in [13], the activity change is 0.532% [at 2.04 µM, active compounds read high]. Also, the activation in experiment [4] was -0.291% [at 2.04 µM]; in experiment [16], 5.49% [at 2.33 µM]; in [9], 13.2% [at 2.65 µM]; in [10], 0.275% [at 2.72 µM]; in experiment [19], 6.38% [at 3.27 µM]; in experiment [11] it was -0.0755% [at 3.27 µM]. Besides, the activity, negative = inhibition in experiment [17] was 1.93% [at 2.12 µM]; in experiment [18], 5.84% [at 2.17 µM]. Moreover, the activity change, negative = inhibition in [14] is 7.84% [at 3.27 µM]; in experiment [15], 4.76% [at 3.27 µM]; in experiment [12], -0.594% [at 3.28 µM].
In the case of `Cc1onc(-c2ccccc2Cl)c1C(=O)N[C@@H]1C(=O)N2[C@@H]1SC(C)(C)[C@@H]2C(=O)O`, the Potency result in experiment [1], in [2], in experiment [13], in experiment [4], in experiment [6] and in experiment [7] was “inactive” in each case. Further, the Potency result in experiment [8], in [14], in [15], in [20], in [11] and in experiment [12] was “inactive” each time.
Turning to `CCCCC[Si](OCC)(OCC)OCC`, the Potency result in [1], in [2], in [13], in [4], in [6] and in [7] was “inactive” throughout. Further, the Potency result in [8], in [17], in [18], in experiment [10], in experiment [19] and in experiment [14] was “inactive” in each case. Moreover, the Potency entry in experiment [15], in [20], in experiment [11] and in experiment [12] was “inactive” each time.
As for `CCCCCCCC/C=C\CCCCCCCC(=O)OC(CO)CO`, the Potency result in experiment [1], in experiment [13], in [4], in [7], in experiment [8] and in experiment [17] was “inactive” in each case. In addition, the Potency result in experiment [9], in experiment [18], in [10], in [14], in experiment [15] and in [20] was “inactive” in each case. In addition, the Potency entry in experiment [11] was “inactive”. Besides, in [2], the Potency was 34.4 µM (active).
In the case of `c1coc(Cn2cccc2)c1`, the Potency entry in [1], in experiment [2], in experiment [3], in experiment [4], in [5] and in [6] was “inactive” in each case. In addition, the Potency result in experiment [7], in experiment [8], in experiment [16], in experiment [17], in experiment [18] and in experiment [14] was “inactive” in each case. Besides, the Potency entry in [12] is “inactive”. In experiment [15], the Potency is 30.6 µM (active).
As to `CCCCNCC`, the Potency entry in [1], in experiment [2], in experiment [13], in experiment [4], in [7] and in [17] was “inactive” each time. Moreover, the Potency result in experiment [9], in [18], in experiment [10], in experiment [19], in [14] and in experiment [15] was “inactive” in each case. Further, the Potency result in experiment [11] and in experiment [12] was “inactive” each time.
As to `CCCC/C=C/C=C\C=O`, the Potency result in [1], in [13], in experiment [5], in experiment [6], in [7] and in [8] was “inactive” each time. Besides, the Potency entry in experiment [16], in [17], in [9], in experiment [18], in experiment [19] and in [11] was “inactive” each time. For the same compound, the Potency entry in experiment [12] is “inactive”. In experiment [2], the Potency was 61.1 µM (active).
